Inconclusive results are not listed. A number with no mark means an inactive call. Activity calls are given as the source filed them. The call rests on the fitted dose curve; in most records, active means well fitted activation curve with a large enough effect in the repeat runs; inconclusive means weak or mixed curves; inactive means no such curve, though single readings can be large or run the other way.
molecular target: Nuclear receptor subfamily 1 group I member 3 (Homo sapiens) (UniProt Q14994); test: qHTS assay to identify small molecule agonists of the constitutive androstane receptor (CAR) signaling pathway (AID 1224839); conditions: HepG2 hCAR CYP2B6-luciferase, agonist mode, 24 h; series mostly up to 92.4 µM; activation: at the top concentration; further: nearly all actives have a fitted effect of over 15% in size;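 on activation: HepG2 cells stably carrying human CAR and a CYP2B6 luciferase reporter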
Sequence (Q14994 whole entry, looked up): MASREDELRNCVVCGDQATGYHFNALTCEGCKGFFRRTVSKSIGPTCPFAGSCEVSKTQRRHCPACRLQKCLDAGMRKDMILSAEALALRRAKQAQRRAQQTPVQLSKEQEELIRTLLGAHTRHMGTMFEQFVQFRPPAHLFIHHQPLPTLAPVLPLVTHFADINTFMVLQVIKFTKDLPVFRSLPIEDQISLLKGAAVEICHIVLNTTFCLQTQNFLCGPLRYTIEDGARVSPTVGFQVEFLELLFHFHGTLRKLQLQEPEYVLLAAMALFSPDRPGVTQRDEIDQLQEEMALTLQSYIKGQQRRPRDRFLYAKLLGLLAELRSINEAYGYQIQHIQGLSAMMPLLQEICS
Source text: National Center for Advancing Translational Sciences [NCATS] NIH Chemical Genomics Center [NCGC] U.S. Environmental Protection Agency [EPA] National Institutes of Environmental Health Sciences [NIEHS] National Toxicology Program [NTP] Assay overview: The constitutive androstane receptor (CAR) is a nuclear receptor which regulates multiple drug metabolizing enzymes (DMEs) and transporters. Activating CAR will generally increase the transcription and subsequent translation of CYP2B6 and CYP3A4. These two DMEs represent about 50% of the drug metabolizing potential in the body. […] Recently, there have also been studies performed indicating CARs role in energy metabolism and cancer therapy. Therefore, inducing CARs activity could have a potential effect on diabetes and cancer. Identifying environmental toxins and compounds which modulate CAR, through the use of the Tox21 10K compound collection, will be an important step in determining the toxicity and potential therapeutic effects these factors will have on the human body.
Assay Protocol Summary: A double-stable (hCAR and CYP2B6-2.2kb) transfected cell line, derived from human hepatoma (HepG2) cells, was utilized for the duration of the quantitative high-throughput screens. The HepG2-CYP2B6-hCAR cells suspended in DMEM culture medium supplemented with 10% FBS, 5 ug/mL blasticidin, 0.5 mg/mL geneticin, 100 U/mL penicillin and 100 ug/mL streptomycin were dispensed at 2500 cells/4 uL/well in 1536-well white solid bottom plates using a Multidrop Combi. After the assay plates were incubated at 37 C/5% CO2 for 4 hrs, 23 nL of compounds at 15 concentrations (from 5-48 columns) or positive control (from 1 to 4 columns) were transferred to the assay plates using a Pintool station. One uL of PK11195, was added using a Flying Reagent Dispenser to generate a final concentration of 0.75 uM PK11195 inside each well. After a 24 hr incubation period at 37 C/5% CO2, four uL of ONE-Glo reagent was added into the assay plates using a Flying Reagent Dispenser. After a 30 min incubation period at room temperature, the luminescence intensity in the assay plates was measured using a ViewLux plate reader.
On the % scale 0 is the no-effect control and ±100 the full control effect; potency means the concentration at half of the fitted maximal effect.

Row | SMILES | activation | Potency
1 | Cc1nccn1CC1CCc2c(c3ccccc3n2C)C1=O (stereo not given) | -3.13% [at 42.5 µM] | 
2 | CCCCCCCCCCC1CO1 (stereo not given) | -0.332% | 
3 | CCCc1ccc(N)cc1 | 7.23% | 
4 | O=S(=O)(c1cccc2cnccc12)N1CCCNCC1 | -8% [at 42.5 µM] | 
5 | CCN(CC)C(=O)c1ccc(O)c(OC)c1 | 1.24% [at 42.5 µM] | 
6 | C=CCOCC(O)CS(=O)(=O)O (stereo not given) | -6.34% | 
7 | CCOC(=O)Nc1ccc2c(c1)N(C(=O)CCN1CCOCC1)c1ccccc1S2 | -11.2% [at 42.5 µM] | 
8 | CCCCc1ccc2cccc(S(=O)(=O)O)c2c1 | 0.0822% | 
9 | OC[C@H]1O[C@@H]2O[C@H]3[C@H](O)[C@@H](O)[C@@H](O[C@H]4[C@H](O)[C@@H](O)[C@@H](O[C@H]5[C@H](O)[C@@H](O)[C@@H](O[C@H]6[C@H](O)[C@@H](O)[C@@H](O[C@H]7[C@H](O)[C@@H](O)[C@@H](O[C@H]8[C@H](O)[C@@H](O)[C@@H](O[C@H]9[C@H](O)[C@@H](O)[C@@H](O[C@H]1[C@H](O)[C@H]2O)O[C@@H]9CO)O[C@@H]8CO)O[C@@H]7CO)O[C@@H]6CO)O[C@@H]5CO)O[C@@H]4CO)O[C@@H]3CO | 0.677% [at 42.5 µM] | 
10 | C=C[Si](OC)(OC)OC | 0.988% | 
11 | COC[C@H](c1ccc(C(F)(F)F)cc1)N1CCN(C2(C)CCN(C(=O)c3c(C)ncnc3C)CC2)C[C@H]1C | -2.23% [at 42.5 µM] | 
12 | CC1(C)OC(=O)Nc2ccc(Br)cc21 | 5.17% [at 42.5 µM] | 
13 | NC(=O)Nc1nc2ccccc2[nH]1 | 9.27% | 
14 | CCCC(C)C(=O)O (stereo not given) | 4.86% | 
15 | CC(C)COC(=O)c1ccccc1O | 0.354% | 
16 | Nc1ccc2cc(S(=O)(=O)O)ccc2c1 | -2.66% | 
17 | CCN(CC)S(=O)(=O)c1ccc(C(=O)O)cc1 | 0.423% [at 42.5 µM] | 
18 | Cc1nc(-c2ccc(OCC(C)C)c(C#N)c2)sc1C(=O)O |  | 0.075 µM (active)
19 | CCCCCCCCN(C)CCCCCCCC | -3.73% | 
20 | CC(C)c1cccc(O)c1 | -2.18% | 

Row | SMILES | activation | Potency
21 | COC(=O)CCCC(=O)O | -2.06% | 
22 | [O-][N+](=Nc1ccccc1)c1ccccc1 |  | 30.6 µM (active)
23 | CN(C)CCOC(c1ccc(Cl)cc1)c1ccccn1 (stereo not given) | -5.55% [at 42.5 µM] | 
24 | CCC(=O)Nc1cccc(N)c1 | -1.8% | 
25 | NS(=O)(=O)c1cc2c(cc1Cl)NC(CSCc1ccccc1)=NS2(=O)=O | 0.219% [at 42.5 µM] | 
26 | CN(C)C(=O)Nc1ccccc1 | -1.79% | 
27 | CCO[Si](C)(OCC)OCC | 0.395% | 
28 | CO[Si](OC)(OC)OC | -0.412% | 
29 | Cc1ccccc1Br | -0.655% | 
30 | O=C(O)c1ccccc1S | 0.596% [at 42.5 µM] | 
31 | CC(C=O)Cc1ccc(C(C)C)cc1 (stereo not given) | -1.77% | 
32 | CC(C)N1C(=O)c2ccccc2C1=O | 3.47% | 
33 | O=C1CC2(CCCC2)CC(=O)N1 | 0.109% [at 42.5 µM] | 
34 | C1C2OC2C2C1C1CC2C2OC12 (stereo not given) | 1.24% | 
35 | C#CC(O)C(CC)CCCC (stereo not given) | -4.03% | 
36 | NC1CCN(c2cccc(Cl)n2)CC1 | 1.69% [at 42.5 µM] | 
37 | CC(C)=CC(=O)O | -0.644% | 
38 | NCCN1CCNC1=O | 3.71% | 
39 | NC(=S)Nc1cccc2ccccc12 | 2.72% [at 8.39 µM] | 
40 | N#CC1(O)CCCCC1 | 8.4% | 
